Test [1] deals with Death-associated protein kinase 1 (Homo sapiens) (UniProt P53355). Conditions: at 1 µM.
Test [2] concerns the target T1, Serine/threonine-protein kinase DCLK2 (Homo sapiens) (UniProt Q8N568).
T1 sequence (whole entry): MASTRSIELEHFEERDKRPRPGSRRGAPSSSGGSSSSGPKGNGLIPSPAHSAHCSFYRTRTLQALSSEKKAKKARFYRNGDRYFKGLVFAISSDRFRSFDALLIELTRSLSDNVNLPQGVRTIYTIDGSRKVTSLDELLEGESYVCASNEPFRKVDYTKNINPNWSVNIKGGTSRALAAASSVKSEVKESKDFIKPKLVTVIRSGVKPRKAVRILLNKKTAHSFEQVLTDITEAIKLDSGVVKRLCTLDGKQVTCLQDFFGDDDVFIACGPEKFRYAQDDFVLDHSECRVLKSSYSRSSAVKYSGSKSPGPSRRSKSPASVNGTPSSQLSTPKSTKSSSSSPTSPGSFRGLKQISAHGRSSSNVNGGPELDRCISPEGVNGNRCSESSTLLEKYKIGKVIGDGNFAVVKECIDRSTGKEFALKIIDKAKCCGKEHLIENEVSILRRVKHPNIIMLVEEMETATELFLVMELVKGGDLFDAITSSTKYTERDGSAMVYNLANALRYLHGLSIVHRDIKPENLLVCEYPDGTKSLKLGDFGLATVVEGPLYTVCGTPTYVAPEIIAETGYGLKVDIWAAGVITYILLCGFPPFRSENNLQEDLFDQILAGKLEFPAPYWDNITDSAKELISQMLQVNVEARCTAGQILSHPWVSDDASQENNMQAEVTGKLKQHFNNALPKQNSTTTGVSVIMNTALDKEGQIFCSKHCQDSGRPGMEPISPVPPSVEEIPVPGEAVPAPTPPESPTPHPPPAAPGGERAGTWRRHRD
Conditions: at 0.1 µM.

In test [3] the target is T1, Serine/threonine-protein kinase DCLK2 (Homo sapiens). The following applies: at 1 µM.
For test [4], the target named is MAP kinase-activated protein kinase 2 (Homo sapiens) (UniProt P49137). Conditions: at 0.1 µM.
The target is the same in test [5]. Conditions: at 1 µM.
The target of test [6] is MAP kinase-activated protein kinase 3 (Homo sapiens) (UniProt Q16644). Conditions: at 0.1 µM.
The target is the same in test [7]. The following applies: at 1 µM.
Test [8] has as its target Serine/threonine-protein kinase MARK1 (Homo sapiens) (UniProt Q9P0L2). The following applies: at 0.1 µM.
The target is the same in test [9]. Conditions: at 1 µM.
In test [10] the target is MAP/microtubule affinity-regulating kinase 3 (Homo sapiens) (UniProt P27448). The following applies: at 0.1 µM.
For test [11] the target is unchanged. The following applies: at 1 µM.
Test [12] deals with T2, MAP/microtubule affinity-regulating kinase 4 (Homo sapiens) (UniProt Q96L34).
T2 sequence (whole entry): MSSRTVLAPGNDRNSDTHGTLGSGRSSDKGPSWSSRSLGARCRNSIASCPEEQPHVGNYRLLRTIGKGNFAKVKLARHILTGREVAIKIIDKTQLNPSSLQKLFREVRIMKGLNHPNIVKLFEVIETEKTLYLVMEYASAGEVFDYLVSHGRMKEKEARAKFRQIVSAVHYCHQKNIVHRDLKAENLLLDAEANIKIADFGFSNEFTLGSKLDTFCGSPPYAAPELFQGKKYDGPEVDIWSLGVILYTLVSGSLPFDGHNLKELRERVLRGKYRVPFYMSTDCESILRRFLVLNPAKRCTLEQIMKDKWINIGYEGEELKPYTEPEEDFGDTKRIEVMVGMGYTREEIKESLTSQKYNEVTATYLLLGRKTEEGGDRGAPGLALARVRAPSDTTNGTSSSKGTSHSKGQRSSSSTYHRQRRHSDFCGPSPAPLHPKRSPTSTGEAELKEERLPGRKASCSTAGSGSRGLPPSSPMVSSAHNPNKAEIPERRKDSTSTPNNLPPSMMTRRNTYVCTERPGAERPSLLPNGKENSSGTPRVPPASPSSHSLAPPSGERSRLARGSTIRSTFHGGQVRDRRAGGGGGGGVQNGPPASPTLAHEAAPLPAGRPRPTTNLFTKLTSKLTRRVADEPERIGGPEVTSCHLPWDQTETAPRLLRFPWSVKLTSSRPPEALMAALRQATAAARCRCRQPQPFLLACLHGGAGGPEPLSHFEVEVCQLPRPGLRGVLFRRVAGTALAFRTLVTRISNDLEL
The following applies: at 0.1 µM.

Test [13] has as its target T2, MAP/microtubule affinity-regulating kinase 4 (Homo sapiens). Conditions: at 1 µM.
The target of test [14] is Maternal embryonic leucine zipper kinase (Homo sapiens) (UniProt Q14680). Conditions: at 0.1 µM.
Test [15] shares this target. Conditions: at 1 µM.
The target in test [16] is MAP kinase-interacting serine/threonine-protein kinase 1 (Homo sapiens) (UniProt Q9BUB5). Conditions: at 0.1 µM.
The target is the same in test [17]. Conditions: at 1 µM.
For test [18], the target named is MAP kinase-interacting serine/threonine-protein kinase 2 (Homo sapiens) (UniProt Q9HBH9). Conditions: at 0.1 µM.
Test [19] has the same target. The following applies: at 1 µM.
The target of test [20] is Serine/threonine-protein kinase MARK2 (Homo sapiens) (UniProt Q7KZI7). Conditions: at 0.1 µM.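 Note: mean percent inhibition of PAR-1Balpha kinase activity, reported from the GSK PKIS screen.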

What is called inhibition is the drop in the measured response relative to a control, in per cent.

Death-associated protein kinase 1 (Homo sapiens), sequence (P53355 whole entry, looked up): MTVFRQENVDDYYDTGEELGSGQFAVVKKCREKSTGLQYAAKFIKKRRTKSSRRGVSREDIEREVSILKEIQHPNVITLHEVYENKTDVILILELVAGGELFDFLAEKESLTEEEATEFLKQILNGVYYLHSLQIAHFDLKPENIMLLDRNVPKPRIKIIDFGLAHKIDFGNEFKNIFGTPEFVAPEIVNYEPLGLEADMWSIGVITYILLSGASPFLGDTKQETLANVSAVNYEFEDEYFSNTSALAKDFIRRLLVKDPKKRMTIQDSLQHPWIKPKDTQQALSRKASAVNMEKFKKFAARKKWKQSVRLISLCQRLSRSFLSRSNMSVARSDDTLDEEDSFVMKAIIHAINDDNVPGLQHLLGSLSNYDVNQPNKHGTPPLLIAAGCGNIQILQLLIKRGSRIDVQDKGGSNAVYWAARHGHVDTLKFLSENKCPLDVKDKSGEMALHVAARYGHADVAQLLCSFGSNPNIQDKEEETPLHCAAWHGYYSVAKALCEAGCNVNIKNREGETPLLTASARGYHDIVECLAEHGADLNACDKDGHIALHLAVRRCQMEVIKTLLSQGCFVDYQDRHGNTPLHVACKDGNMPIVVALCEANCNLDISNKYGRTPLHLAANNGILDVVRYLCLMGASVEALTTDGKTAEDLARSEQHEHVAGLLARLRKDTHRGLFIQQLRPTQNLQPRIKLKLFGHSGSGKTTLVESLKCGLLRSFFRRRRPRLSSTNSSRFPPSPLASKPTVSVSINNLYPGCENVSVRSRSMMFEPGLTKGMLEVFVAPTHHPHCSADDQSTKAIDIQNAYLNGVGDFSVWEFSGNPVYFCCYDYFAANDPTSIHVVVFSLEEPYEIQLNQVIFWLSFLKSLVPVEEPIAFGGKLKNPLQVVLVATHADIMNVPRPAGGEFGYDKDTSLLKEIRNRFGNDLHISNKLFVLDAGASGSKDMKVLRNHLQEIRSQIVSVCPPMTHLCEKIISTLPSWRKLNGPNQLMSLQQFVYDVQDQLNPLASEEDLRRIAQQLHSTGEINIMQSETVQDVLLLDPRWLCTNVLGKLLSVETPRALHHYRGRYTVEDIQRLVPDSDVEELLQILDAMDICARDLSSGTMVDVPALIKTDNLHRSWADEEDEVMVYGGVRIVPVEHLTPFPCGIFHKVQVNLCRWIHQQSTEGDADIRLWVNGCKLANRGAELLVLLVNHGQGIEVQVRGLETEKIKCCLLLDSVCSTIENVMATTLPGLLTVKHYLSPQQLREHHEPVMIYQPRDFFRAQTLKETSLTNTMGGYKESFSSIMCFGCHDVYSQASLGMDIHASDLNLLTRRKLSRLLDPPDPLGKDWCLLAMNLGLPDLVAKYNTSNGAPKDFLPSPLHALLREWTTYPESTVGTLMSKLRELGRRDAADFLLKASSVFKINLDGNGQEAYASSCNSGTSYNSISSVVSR
Serine/threonine-protein kinase MARK1 (Homo sapiens), sequence (Q9P0L2 whole entry, looked up): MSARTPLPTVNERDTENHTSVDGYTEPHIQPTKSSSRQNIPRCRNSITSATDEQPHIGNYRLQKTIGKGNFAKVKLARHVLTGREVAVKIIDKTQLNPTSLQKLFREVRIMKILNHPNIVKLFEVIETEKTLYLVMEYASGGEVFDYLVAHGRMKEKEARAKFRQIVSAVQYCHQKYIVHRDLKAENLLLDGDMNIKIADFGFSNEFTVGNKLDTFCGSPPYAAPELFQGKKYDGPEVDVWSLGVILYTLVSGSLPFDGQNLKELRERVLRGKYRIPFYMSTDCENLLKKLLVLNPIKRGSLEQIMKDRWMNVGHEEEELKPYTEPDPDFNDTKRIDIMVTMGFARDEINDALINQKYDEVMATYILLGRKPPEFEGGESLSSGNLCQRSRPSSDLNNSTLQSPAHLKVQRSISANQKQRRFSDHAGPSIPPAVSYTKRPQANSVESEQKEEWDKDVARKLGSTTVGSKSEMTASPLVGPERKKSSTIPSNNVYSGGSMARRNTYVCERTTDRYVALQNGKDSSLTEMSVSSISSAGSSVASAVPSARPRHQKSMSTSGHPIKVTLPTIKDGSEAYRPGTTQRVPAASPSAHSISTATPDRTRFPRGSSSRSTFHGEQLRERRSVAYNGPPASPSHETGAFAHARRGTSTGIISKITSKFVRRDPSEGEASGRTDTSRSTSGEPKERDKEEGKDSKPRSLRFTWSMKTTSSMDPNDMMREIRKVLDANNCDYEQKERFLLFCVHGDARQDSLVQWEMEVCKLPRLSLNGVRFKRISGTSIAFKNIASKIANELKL
MAP kinase-interacting serine/threonine-protein kinase 1 (Homo sapiens), sequence (Q9BUB5 whole entry, looked up): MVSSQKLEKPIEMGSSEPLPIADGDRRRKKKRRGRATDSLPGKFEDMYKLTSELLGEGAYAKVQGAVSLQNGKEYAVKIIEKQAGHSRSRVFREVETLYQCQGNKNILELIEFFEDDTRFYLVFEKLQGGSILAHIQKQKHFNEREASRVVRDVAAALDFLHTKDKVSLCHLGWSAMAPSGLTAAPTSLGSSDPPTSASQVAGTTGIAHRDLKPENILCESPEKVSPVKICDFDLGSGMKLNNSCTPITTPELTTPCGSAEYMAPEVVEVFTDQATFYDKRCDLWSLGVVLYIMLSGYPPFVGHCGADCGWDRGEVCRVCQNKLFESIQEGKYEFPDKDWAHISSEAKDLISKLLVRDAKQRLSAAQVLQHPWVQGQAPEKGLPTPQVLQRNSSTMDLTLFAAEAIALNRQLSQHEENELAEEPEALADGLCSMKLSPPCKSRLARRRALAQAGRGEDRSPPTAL
MAP kinase-interacting serine/threonine-protein kinase 2 (Homo sapiens), sequence (Q9HBH9 whole entry, looked up): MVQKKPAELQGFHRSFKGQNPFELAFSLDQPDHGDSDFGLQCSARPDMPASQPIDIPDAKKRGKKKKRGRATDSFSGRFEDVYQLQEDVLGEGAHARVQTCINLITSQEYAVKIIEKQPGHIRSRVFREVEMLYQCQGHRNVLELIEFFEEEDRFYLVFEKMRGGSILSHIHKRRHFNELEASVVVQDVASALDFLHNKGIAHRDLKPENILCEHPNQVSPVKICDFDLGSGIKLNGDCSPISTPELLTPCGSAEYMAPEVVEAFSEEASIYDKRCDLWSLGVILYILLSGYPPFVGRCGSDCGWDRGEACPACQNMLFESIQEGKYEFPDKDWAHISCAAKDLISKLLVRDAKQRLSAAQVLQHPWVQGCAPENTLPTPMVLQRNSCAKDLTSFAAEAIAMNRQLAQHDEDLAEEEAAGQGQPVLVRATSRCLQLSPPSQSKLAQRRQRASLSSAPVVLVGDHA
MAP kinase-activated protein kinase 3 (Homo sapiens), sequence (Q16644 whole entry, looked up): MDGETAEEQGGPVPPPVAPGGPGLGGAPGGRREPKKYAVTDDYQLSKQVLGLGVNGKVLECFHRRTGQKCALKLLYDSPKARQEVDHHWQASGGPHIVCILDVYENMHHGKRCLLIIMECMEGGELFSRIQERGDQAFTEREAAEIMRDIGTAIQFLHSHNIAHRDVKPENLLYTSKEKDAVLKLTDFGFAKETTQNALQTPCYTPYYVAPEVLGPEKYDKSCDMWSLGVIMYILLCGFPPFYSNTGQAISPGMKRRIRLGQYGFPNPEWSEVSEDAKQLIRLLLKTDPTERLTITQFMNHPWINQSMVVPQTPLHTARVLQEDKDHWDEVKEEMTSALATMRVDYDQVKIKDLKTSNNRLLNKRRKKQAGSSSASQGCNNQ
Serine/threonine-protein kinase MARK2 (Homo sapiens), sequence (Q7KZI7 whole entry): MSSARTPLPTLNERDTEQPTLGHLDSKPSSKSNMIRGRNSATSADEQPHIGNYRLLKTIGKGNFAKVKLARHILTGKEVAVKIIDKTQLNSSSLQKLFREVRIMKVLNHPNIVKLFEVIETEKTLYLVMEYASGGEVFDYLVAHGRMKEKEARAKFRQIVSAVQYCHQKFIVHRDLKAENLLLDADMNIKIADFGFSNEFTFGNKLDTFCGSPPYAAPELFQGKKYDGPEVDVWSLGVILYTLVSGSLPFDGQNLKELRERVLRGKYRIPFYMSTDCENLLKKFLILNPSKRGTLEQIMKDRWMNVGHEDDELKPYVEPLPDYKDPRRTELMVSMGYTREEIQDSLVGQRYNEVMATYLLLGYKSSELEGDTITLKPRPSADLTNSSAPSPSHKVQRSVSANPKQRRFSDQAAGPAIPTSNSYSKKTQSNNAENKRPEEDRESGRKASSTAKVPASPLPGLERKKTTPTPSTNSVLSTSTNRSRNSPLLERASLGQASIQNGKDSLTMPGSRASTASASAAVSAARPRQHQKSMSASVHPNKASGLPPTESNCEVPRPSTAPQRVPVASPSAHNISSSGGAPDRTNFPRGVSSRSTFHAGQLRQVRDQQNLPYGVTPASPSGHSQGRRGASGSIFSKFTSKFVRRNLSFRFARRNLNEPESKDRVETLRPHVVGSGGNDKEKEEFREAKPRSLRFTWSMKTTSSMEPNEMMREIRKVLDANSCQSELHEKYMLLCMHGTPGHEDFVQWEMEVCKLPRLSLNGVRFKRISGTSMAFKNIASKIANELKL
Maternal embryonic leucine zipper kinase (Homo sapiens), sequence (Q14680 whole entry, looked up): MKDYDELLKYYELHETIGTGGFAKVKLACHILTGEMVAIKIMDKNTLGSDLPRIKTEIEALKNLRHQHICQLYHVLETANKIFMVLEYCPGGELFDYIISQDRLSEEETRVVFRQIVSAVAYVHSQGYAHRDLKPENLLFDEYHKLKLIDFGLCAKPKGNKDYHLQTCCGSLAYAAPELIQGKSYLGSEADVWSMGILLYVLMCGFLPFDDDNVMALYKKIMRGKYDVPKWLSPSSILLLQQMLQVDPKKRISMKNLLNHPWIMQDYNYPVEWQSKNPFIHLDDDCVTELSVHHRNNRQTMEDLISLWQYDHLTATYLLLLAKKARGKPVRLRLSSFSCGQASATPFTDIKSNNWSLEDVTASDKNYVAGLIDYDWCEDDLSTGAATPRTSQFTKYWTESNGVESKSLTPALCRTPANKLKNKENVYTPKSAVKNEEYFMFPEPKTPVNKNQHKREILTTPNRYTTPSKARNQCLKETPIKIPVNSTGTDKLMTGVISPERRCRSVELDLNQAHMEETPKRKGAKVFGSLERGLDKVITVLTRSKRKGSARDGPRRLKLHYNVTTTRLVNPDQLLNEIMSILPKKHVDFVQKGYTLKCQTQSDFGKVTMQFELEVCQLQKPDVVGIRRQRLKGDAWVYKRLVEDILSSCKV

On to `COc1ccc(-c2cc3c(N)ncnc3o2)cc1`, for which the inhibition in test [1] is -3.05%; in test [2], -1.82%; in test [3], 0.37%; in test [4], -1.21%; in [5], -0.76%; in test [6], -1.27%. The inhibition in test [7] is -1.91%; in test [8] it was 0.03%; in [9], 2.81%; in test [10] it was -1.55%; in test [11], 4.01%; in test [12], 0.16%. In addition, the inhibition is 1.62% in test [13]; -3.33% in [14]; -1.79% in test [15]; 0.35% in [16]; 2% in [17]; 0.74% in test [18]. In addition, the figures for the inhibition in [19] and in [20] were 4.21% and -0.22%, respectively.

`Nc1ncc(-c2cccc(S(N)(=O)=O)c2)c2scc(-c3ccc(F)c(Cl)c3)c12`: the inhibition is 3.2% in test [1]; 0.41% in test [2]; 0.61% in [3]; 1.76% in test [4]; 1.12% in [5]; 6% in test [6]. Besides, the inhibition in [7] was 15.7%; in test [8] it was 3.57%; in test [9] it was 5.62%; in test [10], -0.65%; in test [11], 5.19%; in test [12], 3.07%. Besides, the inhibition worked out at 5.58% in [13]; 5.13% in [14]; 2.9% in test [15]; 3.42% in test [16]; 4.48% in [17]; 1.7% in test [18]. Moreover, the inhibition turned out to be 6.22% in test [19] and 0.24% in test [20].

With `CCc1nn2ncccc2c1-c1ccnc(NC2CC2)n1`, the inhibition in test [1] was 1.38%; in test [2], -1.54%; in [3], 2.15%; in [4], 1.44%; in test [5], 2.07%; in test [6] it was 1.73%. The inhibition in test [7] turned out to be 2.3%; in [8], 0.89%; in [9] it was 2.47%; in test [10], 0.47%; in test [11] it was 3.36%; in test [12] it was 2.15%. Moreover, the inhibition in [13] is 2.34%; in [14], 2.14%; in [15], 5.08%; in test [16], 5.42%; in test [17], 17.9%; in test [18] it was 2.69%. For the same molecule, the inhibition in test [19] amounted to 8.83%; in test [20], 1.31%.

Take `CC(C)COC(=O)c1ccc2c(c1)/C(=C/Nc1ccc(S(N)(=O)=O)cc1)C(=O)N2`: the inhibition in test [1] is 3.08%; in [2] it was -2.21%; in [3], 10.2%; in test [4], -0.97%; in test [5], -1.28%; in test [6] it was -2.74%. Also, the inhibition is -2.61% in test [7]; 42.7% in [8]; 87.1% in test [9]; 33.3% in [10]; 88.7% in test [11]; 24.6% in [12]. The inhibition in test [13] was 77.5%; in [14] it was 50.1%; in [15] it was 93.2%; in test [16], -1.01%; in test [17] it was 6.56%; in test [18] it was 1.73%. Also, the inhibition in test [19] was found to be 13.9%; in [20] it was 25.9%.

With `N#Cc1c(NC(=O)c2ccc(F)cc2)sc2c1CCCC2`, the inhibition in test [1] is 0.36%; in test [2], 0%; in test [3], 5.74%; in [4], 0.34%; in test [5], -0.56%; in test [6] it was 0.8%. Besides, the inhibition was 0.7% in [7]; 1.17% in [8]; 0.93% in test [9]; -0.62% in [10]; 1.66% in [11]; 0.11% in test [12]. For the same molecule, the inhibition in [13] came to 1.29%; in test [14] it was 0.18%; in [15] it was 5.26%; in test [16], 0.47%; in test [17], 1.91%; in test [18], 0.57%. The values for the inhibition in [19] and in test [20] were 1.1% and 0.6%, respectively.

As for `CCN1CCC(CC(=O)Nc2n[nH]c3nnc(-c4cccc(F)c4F)cc23)CC1`, the inhibition was 3.28% in test [1]; -0.85% in test [2]; 1.18% in [3]; 1.15% in test [4]; 0.52% in [5]; 1.74% in test [6]. The inhibition in [7] stood at 0.62%; in test [8], 1.89%; in test [9], 2.48%; in test [10], 2.14%; in test [11] it was 2.57%; in test [12] it was 2.32%. Moreover, the inhibition was determined as 2.11% in [13]; 3.71% in [14]; 2.39% in test [15]; 1.66% in [16]; 2.05% in test [17]; 1.98% in test [18]. The inhibition is 2.98% in test [19] and -2.03% in test [20].

(Values after ChEMBL document CHEMBL1961873, “Compounds: GSK PKIS; Assays: Nanosyn kinase panel” (2012).)
